The nature of assay [1]: binders of probe aFSTL3 on microarray, primary screen, stem cell growth factor project, biochemical, small-molecule microarray, fluorescence 635/667 (AID 1064).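 Note: measures binding of the biotinylated anti-FSTL3 antibody to printed compounds.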 To be noted: higher = more signal.
The nature of assay [2]: binders from COS7 lysate, DM2A8 probe, primary screen, torsin A project, cell lysate, small-molecule microarray, fluorescence 635/667 (AID 1065). As to conditions: higher = more signal, COS7 lysate expressing mutant human TOR1A.
Assay [3] is described as follows: binders of probe aFGF2 on microarray, primary screen, stem cell growth factor project, biochemical, small-molecule microarray, fluorescence 635/667 (AID 1067).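 Note: measures binding of biotinylated aFGF2 protein to printed compounds on slides; z-score merges feature fluorescence and signal-to-noise across triplicate slides.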 As to conditions: higher = more signal.
The nature of assay [4]: binders of probe aFGF10 on microarray, primary screen, stem cell growth factor project, biochemical, small-molecule microarray, fluorescence 635/667 (AID 1071).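 Note: score merges 667 nm spot intensity and signal to noise from triplicate slides.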 To be noted: higher = more signal.
The target in assay [5] is Neurogenic locus notch homolog protein 2 (Homo sapiens) (UniProt Q04721). The assay can be described thus: Notch2 binders on small-molecule microarrays, primary screen, biochemical, small-molecule microarray, 635 nm fluorescence, stem cell growth factors (AID 1073). As to conditions: Notch2 binding, higher = more signal.
Sequence of Neurogenic locus notch homolog protein 2 (Homo sapiens) (Q04721 whole entry, looked up, canonical isoform): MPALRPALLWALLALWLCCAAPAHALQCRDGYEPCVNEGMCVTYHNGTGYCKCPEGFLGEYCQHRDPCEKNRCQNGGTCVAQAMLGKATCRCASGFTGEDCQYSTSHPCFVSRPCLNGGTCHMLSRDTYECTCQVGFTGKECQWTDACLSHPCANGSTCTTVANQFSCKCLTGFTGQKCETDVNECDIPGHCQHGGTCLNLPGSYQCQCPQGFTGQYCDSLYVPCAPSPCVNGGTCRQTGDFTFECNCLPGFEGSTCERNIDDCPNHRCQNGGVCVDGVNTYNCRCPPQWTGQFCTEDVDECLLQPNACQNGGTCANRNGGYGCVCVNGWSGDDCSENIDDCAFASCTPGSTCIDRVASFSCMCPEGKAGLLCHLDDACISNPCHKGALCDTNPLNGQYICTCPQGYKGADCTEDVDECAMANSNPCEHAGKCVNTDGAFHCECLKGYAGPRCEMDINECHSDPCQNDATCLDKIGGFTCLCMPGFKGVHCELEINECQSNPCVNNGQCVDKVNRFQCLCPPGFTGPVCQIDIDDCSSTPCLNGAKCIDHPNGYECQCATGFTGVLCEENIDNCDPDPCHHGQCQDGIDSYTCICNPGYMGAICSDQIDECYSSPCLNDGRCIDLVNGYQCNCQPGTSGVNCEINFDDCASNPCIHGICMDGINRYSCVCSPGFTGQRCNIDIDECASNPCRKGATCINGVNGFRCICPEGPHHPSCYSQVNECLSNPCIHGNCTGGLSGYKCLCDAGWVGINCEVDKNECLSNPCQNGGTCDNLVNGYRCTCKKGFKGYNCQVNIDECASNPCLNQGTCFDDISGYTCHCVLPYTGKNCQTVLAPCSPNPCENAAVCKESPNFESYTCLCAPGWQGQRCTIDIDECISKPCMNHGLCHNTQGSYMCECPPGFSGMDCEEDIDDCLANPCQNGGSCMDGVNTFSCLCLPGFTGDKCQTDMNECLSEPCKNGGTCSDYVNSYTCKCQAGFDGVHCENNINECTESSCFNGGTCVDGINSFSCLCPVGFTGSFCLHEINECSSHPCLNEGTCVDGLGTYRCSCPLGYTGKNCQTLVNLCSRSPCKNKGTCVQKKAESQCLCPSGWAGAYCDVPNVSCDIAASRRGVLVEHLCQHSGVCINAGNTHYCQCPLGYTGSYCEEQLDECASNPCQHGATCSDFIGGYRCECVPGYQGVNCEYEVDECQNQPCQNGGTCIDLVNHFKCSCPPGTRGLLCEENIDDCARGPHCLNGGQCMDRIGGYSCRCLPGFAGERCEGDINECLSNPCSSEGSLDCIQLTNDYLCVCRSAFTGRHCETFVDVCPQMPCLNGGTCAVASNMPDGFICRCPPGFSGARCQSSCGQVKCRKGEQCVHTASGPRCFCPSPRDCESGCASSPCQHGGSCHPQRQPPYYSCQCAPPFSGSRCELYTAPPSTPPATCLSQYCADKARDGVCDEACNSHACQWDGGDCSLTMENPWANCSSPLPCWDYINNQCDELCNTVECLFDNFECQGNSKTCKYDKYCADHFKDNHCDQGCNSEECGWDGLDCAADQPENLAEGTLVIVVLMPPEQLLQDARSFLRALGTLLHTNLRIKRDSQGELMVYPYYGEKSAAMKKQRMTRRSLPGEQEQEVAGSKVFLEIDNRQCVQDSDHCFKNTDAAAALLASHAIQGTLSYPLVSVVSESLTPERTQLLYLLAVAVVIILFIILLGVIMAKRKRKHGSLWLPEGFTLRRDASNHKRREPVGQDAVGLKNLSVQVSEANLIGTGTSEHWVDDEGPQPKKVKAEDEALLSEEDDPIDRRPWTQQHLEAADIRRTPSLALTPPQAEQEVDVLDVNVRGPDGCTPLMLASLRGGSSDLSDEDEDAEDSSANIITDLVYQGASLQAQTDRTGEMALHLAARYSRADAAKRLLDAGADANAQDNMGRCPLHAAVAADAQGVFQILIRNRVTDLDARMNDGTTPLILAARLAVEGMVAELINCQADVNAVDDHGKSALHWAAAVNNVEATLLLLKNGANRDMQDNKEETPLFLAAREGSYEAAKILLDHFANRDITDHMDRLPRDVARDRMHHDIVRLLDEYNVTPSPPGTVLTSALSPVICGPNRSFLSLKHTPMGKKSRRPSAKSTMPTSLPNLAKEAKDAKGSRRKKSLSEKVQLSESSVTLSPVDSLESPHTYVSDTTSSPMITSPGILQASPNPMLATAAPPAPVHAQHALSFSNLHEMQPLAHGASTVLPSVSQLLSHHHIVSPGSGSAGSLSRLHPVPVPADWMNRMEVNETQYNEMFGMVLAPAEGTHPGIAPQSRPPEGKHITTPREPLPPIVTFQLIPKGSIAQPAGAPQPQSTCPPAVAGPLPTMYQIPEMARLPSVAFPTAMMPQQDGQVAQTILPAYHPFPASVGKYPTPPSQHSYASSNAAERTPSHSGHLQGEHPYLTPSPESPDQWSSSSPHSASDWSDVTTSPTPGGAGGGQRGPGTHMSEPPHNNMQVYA
The target of assay [6] is Pro-neuregulin-1, membrane-bound isoform (Homo sapiens) (UniProt Q02297). The assay can be described thus: NRG1 binders on small-molecule microarrays, primary screen, psychiatric disease protein project, biochemical, small-molecule microarray, fluorescence 635/667 (AID 1075).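 Note: score combines 667 nm spot fluorescence with signal to noise.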 To be noted: NRG1 binding, 635 nm fluorescence, higher = more signal.
For assay [7], the system named is Neuregulin-1 EGF-like domain. The assay can be described thus: binders of neuregulin-1 EGF-like domain, primary screen, biochemical, small-molecule microarray, 635 nm fluorescence (AID 1081).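 Note: binding of the protein to compounds printed on small-molecule microarray slides.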 To be noted: small-molecule microarray binding, higher = more signal.
The nature of assay [8]: FRG1 promoter luciferase signal modulators, primary screen, FRG1 inhibition for FSHD, cell-based, C2C12 myotubes, firefly/Renilla luciferase, luminescence (AID 1084). To be noted: higher = more signal, called active from +8 up or from −8 down.
A short description of assay [9]: binders of probe aFST on microarray, primary screen, stem cell growth factor project, biochemical, small-molecule microarray, fluorescence 635/667 (AID 1086).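 Note: score merges 667 nm fluorescence with signal-to-noise of each printed compound spot.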 As to conditions: higher = more signal.
Assay [10] in a line: binders of probe aHhip on microarray, primary screen, stem cell growth factor project, biochemical, small-molecule microarray, fluorescence 635/667 (AID 1087).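 Note: score merges spot fluorescence at 667nm with spot signal to noise ratio.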 To be noted: higher = more signal.
Assay [11] deals with PRMT1 (protein arginine N-methyltransferase 1). The experiment in a line: PRMT1 binders on small-molecule microarrays, primary screen, biochemical, small-molecule microarray, 635 nm fluorescence (AID 1088).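 Note: binding of Prmt1 protein to compounds spotted on small-molecule microarray slides.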 To be noted: small-molecule microarray binding, higher = more signal.
The nature of assay [12]: yeast growth modulation, basal conditions, primary screen, YJM789 clinical isolate, OD600, 24 h (AID 1089).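 Note: growth of clinical yeast isolate S. cerevisiae YJM 789 seeded 1000 cells per well; test concentration not given here.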 As to conditions: S. cerevisiae YJM789 growth, higher = more signal, called active from +8 up or from −8 down.
Assay [13] can be described thus: fission yeast growth modulation, primary screen, strain 972, OD600, 24 h, no modulator (AID 1090).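 Note: basal condition with compound alone and no growth modifier present; test concentration not given here.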 To be noted: S. pombe 972 growth, higher = more signal, called active from +8 up or from −8 down.
Assay [14] in a line: S. cerevisiae growth modulation with rapamycin, primary screen, strain BY4716, OD600, 96 h (AID 1091). Note: test concentration not given here. To be noted: higher = more signal, called active from +8 up or from −8 down.
Assay [15] concerns the target Torsin-1A-interacting protein 2 (Homo sapiens) (UniProt Q8NFQ8). The experiment in a line: LULL1 binders on small-molecule microarray, primary screen, cell lysate, human LULL1 lysate, 635/667 nm fluorescence (AID 1092).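 Note: probe is lysate of COS7 cells overexpressing human LULL1; score merges per-feature 667 nm fluorescence with signal-to-noise.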 As to conditions: hLULL1 lysate binding, 635 nm fluorescence, higher = more signal.
A short description of assay [16]: E. coli growth modulation, two-sided OD650, primary screen, E. coli filamentation project, strain DRC41, 24 h (AID 1093).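 Note: MC1000 strain lacking acrAB efflux and sulA so SOS filamentation is blocked; test concentration not given here.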 As to conditions: OD650, 24 h, higher = more signal, called active from +8 up or from −8 down.
Assay [17] can be described thus: small-molecule microarray binders of probe aLefty2, primary screen, biochemical, biotinylated probe, 635/667 nm fluorescence (AID 1094).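 Note: score merges spot fluorescence near 667 nm with spot signal-to-noise ratio.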 To be noted: higher = more signal.
The subject of assay [18] is Noggin (protein binding on small-molecule microarray). The experiment in a line: Noggin binders on small-molecule microarray, primary screen, biochemical, 635/667 nm fluorescence (AID 1095).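 Note: score merges 667 nm feature fluorescence with signal to noise over triplicate slides.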 To be noted: 635 nm fluorescence, higher = more signal.
Assay [19] concerns the target Neurogenic locus notch homolog protein 3 (Homo sapiens) (UniProt Q9UM47). The assay can be described thus: NOTCH3 binders on small-molecule microarray, primary screen, biochemical, 635/667 nm fluorescence (AID 1096). As to conditions: NOTCH3 binding, 635 nm fluorescence, higher = more signal.
A short description of assay [20]: small-molecule microarray binders of probe aEGFR, primary screen, biochemical, biotinylated probe, 635/667 nm fluorescence (AID 1097).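 Note: probe is a biotinylated anti-EGFR antibody binding compounds printed on slides; score combines fluorescence near 667 nm and signal to noise of each spot.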 As to conditions: higher = more signal.

From PubChem BioAssay come the findings set out here.

Each structure is given as a SMILES string. Active and inactive are the calls of the source.

Sequence of Neurogenic locus notch homolog protein 3 (Homo sapiens) (Q9UM47 whole entry, looked up): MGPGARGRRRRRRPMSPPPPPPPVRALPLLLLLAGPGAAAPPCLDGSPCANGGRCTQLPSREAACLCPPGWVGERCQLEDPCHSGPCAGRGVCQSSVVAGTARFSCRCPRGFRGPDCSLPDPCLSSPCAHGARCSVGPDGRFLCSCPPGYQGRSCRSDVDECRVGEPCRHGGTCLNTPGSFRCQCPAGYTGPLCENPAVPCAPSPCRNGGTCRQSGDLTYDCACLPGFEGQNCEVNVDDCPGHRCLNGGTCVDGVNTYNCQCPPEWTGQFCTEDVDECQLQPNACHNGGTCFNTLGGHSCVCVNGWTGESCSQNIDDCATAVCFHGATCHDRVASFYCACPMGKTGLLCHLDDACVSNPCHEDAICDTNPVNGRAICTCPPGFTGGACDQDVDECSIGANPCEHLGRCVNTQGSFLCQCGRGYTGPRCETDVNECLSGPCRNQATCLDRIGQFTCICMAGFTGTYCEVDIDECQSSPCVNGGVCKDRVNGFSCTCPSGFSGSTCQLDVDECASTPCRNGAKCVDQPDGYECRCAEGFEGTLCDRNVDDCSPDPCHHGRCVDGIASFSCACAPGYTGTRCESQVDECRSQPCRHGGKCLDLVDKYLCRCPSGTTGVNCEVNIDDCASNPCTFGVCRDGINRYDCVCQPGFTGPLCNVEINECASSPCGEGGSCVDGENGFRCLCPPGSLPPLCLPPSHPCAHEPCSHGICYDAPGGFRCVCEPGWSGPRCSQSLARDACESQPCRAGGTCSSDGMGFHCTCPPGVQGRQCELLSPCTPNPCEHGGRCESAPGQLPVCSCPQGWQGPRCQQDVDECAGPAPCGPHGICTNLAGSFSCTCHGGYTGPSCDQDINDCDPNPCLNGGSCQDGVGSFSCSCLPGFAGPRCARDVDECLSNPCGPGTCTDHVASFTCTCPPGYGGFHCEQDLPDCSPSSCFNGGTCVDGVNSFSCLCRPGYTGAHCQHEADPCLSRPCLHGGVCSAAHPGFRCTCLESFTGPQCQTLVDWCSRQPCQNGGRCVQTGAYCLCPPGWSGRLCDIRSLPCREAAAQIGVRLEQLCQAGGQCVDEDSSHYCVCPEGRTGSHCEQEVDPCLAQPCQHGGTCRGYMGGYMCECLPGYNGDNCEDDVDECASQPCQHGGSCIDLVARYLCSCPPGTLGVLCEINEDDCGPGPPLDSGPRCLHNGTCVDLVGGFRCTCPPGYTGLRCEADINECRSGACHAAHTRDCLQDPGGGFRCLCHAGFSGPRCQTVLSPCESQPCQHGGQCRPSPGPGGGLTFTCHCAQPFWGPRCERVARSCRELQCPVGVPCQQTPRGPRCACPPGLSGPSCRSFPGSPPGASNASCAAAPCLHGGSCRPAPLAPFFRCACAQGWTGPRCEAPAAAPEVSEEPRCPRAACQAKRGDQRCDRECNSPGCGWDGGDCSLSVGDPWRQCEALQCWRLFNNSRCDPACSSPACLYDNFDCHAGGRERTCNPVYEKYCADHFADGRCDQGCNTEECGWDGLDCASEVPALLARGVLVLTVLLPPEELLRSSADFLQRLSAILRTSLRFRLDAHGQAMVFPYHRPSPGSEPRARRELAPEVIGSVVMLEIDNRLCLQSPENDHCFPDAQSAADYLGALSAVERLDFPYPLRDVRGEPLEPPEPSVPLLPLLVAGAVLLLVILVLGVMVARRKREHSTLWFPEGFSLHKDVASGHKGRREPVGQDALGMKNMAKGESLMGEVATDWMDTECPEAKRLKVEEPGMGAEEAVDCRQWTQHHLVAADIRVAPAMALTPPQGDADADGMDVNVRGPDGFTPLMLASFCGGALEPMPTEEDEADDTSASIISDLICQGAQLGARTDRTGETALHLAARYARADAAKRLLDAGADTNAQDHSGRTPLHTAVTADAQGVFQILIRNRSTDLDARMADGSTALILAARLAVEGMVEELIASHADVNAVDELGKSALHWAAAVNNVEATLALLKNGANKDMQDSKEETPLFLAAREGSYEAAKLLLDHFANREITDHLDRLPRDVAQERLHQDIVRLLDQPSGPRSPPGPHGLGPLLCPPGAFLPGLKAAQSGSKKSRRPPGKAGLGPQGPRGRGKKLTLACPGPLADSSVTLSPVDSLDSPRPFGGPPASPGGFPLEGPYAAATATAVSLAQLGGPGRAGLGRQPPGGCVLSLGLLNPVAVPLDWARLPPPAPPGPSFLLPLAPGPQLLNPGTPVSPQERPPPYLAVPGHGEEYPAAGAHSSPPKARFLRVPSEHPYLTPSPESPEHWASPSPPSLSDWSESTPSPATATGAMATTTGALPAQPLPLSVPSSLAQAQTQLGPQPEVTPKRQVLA

For `COC(=O)[C@H](C)NC(=O)CCC1CC(OC(=O)NCc2cccc3ccccc23)CC2(CCCC(COC(=O)NCCCN3CCCC3=O)O2)O1` (stereo not given in full), the composite z-score is -0.669 in [1]; -0.158 in assay [2]; -0.141 in [3]; 0.119 in assay [4]; 1.43 in assay [5]; 0.567 in assay [6]. The composite z-score in [7] is 0.925; in assay [9] it was 1.01; in assay [10] it was 0.208; in assay [11], 1.58; in [15] it was 1.89; in assay [17], 0.0598. In addition, the composite z-score amounted to 0.79 in [18], 1.14 in assay [19] and 0.074 in assay [20]. In addition, the z-score in [8] is -3.13 (inactive); in assay [12], 0.691 (inactive); in assay [13], 1.05 (inactive); in assay [14], 0.187 (inactive); in [16], -1.25 (inactive).
In the case of `COc1ccc(COC(=O)NN=C2C[C@@H](O)[C@@H](O)[C@@H]3[C@@H]4C(=O)N(Cc5ccccc5)C(=O)[C@@H]4CC[C@@H]23)cc1`, the composite z-score in assay [1] was -0.512; in assay [2], -0.0209; in assay [3], -0.0286; in [4] it was 0.291; in assay [5], 0.383; in assay [6] it was -0.271. Besides, the composite z-score was -0.214 in [7]; 0.268 in assay [9]; 0.0183 in assay [10]; 0.166 in assay [11]; 0.105 in [15]; -0.0873 in assay [17]. For the same compound, the composite z-score in assay [18] is 0.123; in assay [19], 0.724; in assay [20], -0.0868. Besides, the z-score was 0.364 (inactive) in [8]; 0.712 (inactive) in assay [12]; 0.304 (inactive) in assay [13]; -0.0766 (inactive) in assay [14]; 0.555 (inactive) in assay [16].
Consider `COC(=O)[C@@H]1CC[C@H](C)[C@@H](c2ccc(C)cc2)N1C(=O)c1ccc(C=NOC[C@@H](O)[C@H]2O[C@@H]3OC(C)(C)O[C@@H]3[C@H]2O)cc1`, for which the composite z-score in assay [1] is -0.264; in assay [2], 0.123; in assay [3] it was -0.0138; in assay [4], 0.343; in [5], 0.962; in assay [6] it was 0.441. For the same compound, the composite z-score in [7] is 0.72; in assay [9], 0.794; in assay [10] it was -0.271; in assay [11] it was 0.886; in assay [15], 1.23; in [17], -0.0916. Further, the composite z-score in [18] worked out at 0.159; in assay [19], 1.14; in assay [20], 0.0453. Further, the z-score was 0.453 (inactive) in assay [8]; -1.17 (inactive) in [12]; 0.459 (inactive) in assay [13]; -0.431 (inactive) in [14]; 1.6 (inactive) in assay [16].
Consider `CO[C@H]1C[C@@H]2C[C@H](O)CC(CC(=O)O[C@@H](C=CCC(C)C)C[C@@H]3CC[C@H](C)[C@@H](C1)O3)O2`, for which the composite z-score in [1] was -0.479; in assay [2], 0.613; in assay [3], -0.0442; in assay [4], 0.365; in [5], 1.03; in [6], -0.33. The composite z-score was 0.661 in assay [7]; 0.36 in assay [9]; -0.226 in assay [10]; 1.54 in assay [11]; 1.82 in [15]; -0.158 in assay [17]. Also, the composite z-score was 0.506 in assay [18], 1.06 in assay [19] and -0.0458 in [20]. Further, the z-score in assay [8] is 0.0521 (inactive); in [12], -0.124 (inactive); in assay [13] it was -0.425 (inactive); in assay [14], -0.414 (inactive); in assay [16], 0.128 (inactive).
For the compound `O=C1C[C@@H](O)[C@@H](O)[C@@H]2[C@@H]3C(=O)N(C4CCCCC4)C(=O)[C@@H]3CC[C@@H]12`, the composite z-score in assay [1] was -0.371; in assay [2] it was 0.159; in assay [3], -0.0113; in [4], 0.394; in assay [5], 0.334; in assay [6], 1.05. Also, the composite z-score in assay [7] is 0.546; in assay [9], 0.0535; in assay [10], -0.0237; in [11] it was 0.607; in assay [15] it was 0.905; in assay [17] it was -0.137. Also, the composite z-score in [18] is 0.354; in assay [19], 0.57; in assay [20], -0.0921. For the same compound, the z-score in [8] is 0.129 (inactive); in assay [12], 0.93 (inactive); in [13] it was -0.509 (inactive); in assay [14], -0.149 (inactive); in assay [16], 0.536 (inactive).
